# Reference: PubChem BioAssay AID1159580 (chemical genetic matrix, 2015)
# Values joined by “and” are separate entries in the source; they are usually repeats but may differ in a detail not shown here. Identical values can stand only once. In all, about 5,500 compounds went through this assay and about 2,000 (36%) were called active. About 18% were inconclusive and are not listed. Rule as the data show it: active = normalized growth mostly below about 0.91 (no sharp cut-off); inconclusive = no clear call, values can overlap the other calls; inactive = mostly above about 0.92. The list shows a part of the results. Where a structure was tested more than once in an assay, its records may differ in their call.
# Test: chemical genetic growth profiling, strain panel (AID 1159580);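 also: tested at 20 µM; growth read once vehicle control cultures reached saturation at 30 °C; 1 = growth at the plate median or of vehicle wells; lower values mean less growth of the strain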
# Details: S. cerevisiae deletion strains, growth OD
structure (smiles),measurement,setting,value
CN1C2CCC1CC(OC(c1ccccc1)c1ccccc1)C2 (stereo not given),normalized growth,"locus YAL013W, strain DEP1, stronger effect = lower value",0.825 (active) and 1.01 (inactive)
same,normalized growth,"locus YAL021C, strain ccr4, stronger effect = lower value",0.963 (inactive)
same,normalized growth,"locus YAL026C, strain drs2, stronger effect = lower value",0.975 (inactive)
same,normalized growth,"locus YAL030W, strain snc1, stronger effect = lower value",0.985 (inactive)
same,normalized growth,"locus YAL040C, strain CLN3, stronger effect = lower value",0.98 (inactive)
same,normalized growth,"locus YBL061C, strain skt5, stronger effect = lower value",0.989 (inactive)
same,normalized growth,"locus YBR009C, strain hhf1, stronger effect = lower value",0.968 (inactive)
same,normalized growth,"locus YBR021W, strain FUR4, stronger effect = lower value",1.02 (inactive)
same,normalized growth,"locus YBR023C, strain chs3, stronger effect = lower value",0.994 (inactive)
same,normalized growth,"locus YBR171W, strain sec66, stronger effect = lower value",0.977 (inactive)
same,normalized growth,"locus YBR229C, strain ROT2, stronger effect = lower value",0.989 (inactive)
same,normalized growth,"locus YBR231C, strain swc5, stronger effect = lower value",0.998 (inactive)
same,normalized growth,"locus YBR279W, strain paf1, stronger effect = lower value",0.967 (inactive)
same,normalized growth,"locus YCL011C, strain gbp2, stronger effect = lower value",0.982 (inactive)
same,normalized growth,"locus YCL016C, strain dcc1, stronger effect = lower value",0.969 (inactive)
same,normalized growth,"locus YCL029C, strain bik1, stronger effect = lower value",0.98 (inactive)
same,normalized growth,"locus YCL069W, strain vba3, stronger effect = lower value",0.989 (inactive)
same,normalized growth,"locus YCR088W, strain abp1, stronger effect = lower value",0.998 (inactive)
same,normalized growth,"locus YDL005C, strain med2, stronger effect = lower value",0.977 (inactive)
same,normalized growth,"locus YDL035C, strain GPR1, stronger effect = lower value",0.894 (inactive)
same,normalized growth,"locus YDL040C, strain nat1, stronger effect = lower value",0.992 (inactive)
same,normalized growth,"locus YDL074C, strain BRE1, stronger effect = lower value",0.665 (active)
same,normalized growth,"locus YDL101C, strain DUN1, stronger effect = lower value",0.914 (inactive)
same,normalized growth,"locus YDL134C, strain PPH21, stronger effect = lower value",0.924 (inactive)
same,normalized growth,"locus YDL185W, strain tfp1, stronger effect = lower value",0.969 (inactive)
same,normalized growth,"locus YDL192W, strain arf1, stronger effect = lower value",0.986 (inactive)
same,normalized growth,"locus YDR001C, strain nth1, stronger effect = lower value",0.989 (inactive)
same,normalized growth,"locus YDR069C, strain doa4, stronger effect = lower value",0.981 (inactive)
same,normalized growth,"locus YDR101C, strain arx1, stronger effect = lower value",1 (inactive)
same,normalized growth,"locus YDR137W, strain rgp1, stronger effect = lower value",1.01 (inactive)
same,normalized growth,"locus YDR150W, strain NUM1, stronger effect = lower value",1.01 (inactive)
same,normalized growth,"locus YDR159W, strain sac3, stronger effect = lower value",0.976 (inactive)
same,normalized growth,"locus YDR162C, strain NBP2, stronger effect = lower value",0.778 (active)
same,normalized growth,"locus YDR195W, strain ref2",0.975 (inactive)
same,normalized growth,"locus YDR297W, strain sur2, stronger effect = lower value",0.981 (inactive)
same,normalized growth,"locus YDR318W, strain mcm21, stronger effect = lower value",0.982 (inactive)
same,normalized growth,"locus YDR334W, strain swr1, stronger effect = lower value",0.999 (inactive)
same,normalized growth,"locus YDR335W, strain msn5, stronger effect = lower value",0.986 (inactive)
same,normalized growth,"locus YDR363W, strain ESC2, stronger effect = lower value",1 (inactive)
same,normalized growth,"locus YDR388W, stronger effect = lower value",0.972 (inactive)
same,normalized growth,"locus YDR392W, strain spt3, stronger effect = lower value",0.87 (inactive)
same,normalized growth,"locus YDR502C, strain sam2, stronger effect = lower value",0.964 (inactive)
same,normalized growth,"locus YEL003W, strain gim4, stronger effect = lower value",0.983 (inactive)
same,normalized growth,"locus YEL037C, strain rad23, stronger effect = lower value",0.977 (inactive)
same,normalized growth,"locus YEL061C, strain CIN8 (second series), stronger effect = lower value",0.988 (inactive)
same,normalized growth,"locus YEL061C, strain CIN8, stronger effect = lower value",0.983 (inactive)
same,normalized growth,"locus YER002W, strain NOP16, stronger effect = lower value",0.989 (inactive)
same,normalized growth,"locus YER015W, strain faa2, stronger effect = lower value",0.99 (inactive)
same,normalized growth,"locus YER016W, strain bim1, stronger effect = lower value",0.949 (inactive)
same,normalized growth,"locus YER110C, stronger effect = lower value",0.974 (inactive)
same,normalized growth,"locus YER111C, strain swi4, stronger effect = lower value",1 (inactive)
same,normalized growth,"locus YER155C, strain BEM2 (second series), stronger effect = lower value",0.985 (inactive)
same,normalized growth,"locus YER155C, strain BEM2, stronger effect = lower value",0.805 (active)
same,normalized growth,"locus YER167W, strain BCK2, stronger effect = lower value",0.939 (inactive)
same,normalized growth,"locus YFR010W, strain ubp6, stronger effect = lower value",0.973 (inactive)
same,normalized growth,"locus YGL078C, strain dbp3, stronger effect = lower value",0.98 (inactive)
same,normalized growth,"locus YGL086W, strain mad1, stronger effect = lower value",0.951 (inactive)
same,normalized growth,"locus YGL167C, strain pmr1, stronger effect = lower value",0.996 (inactive)
same,normalized growth,"locus YGL173C, strain kem1, stronger effect = lower value",0.982 (inactive)
same,normalized growth,"locus YGL227W, strain vid30, stronger effect = lower value",1 (inactive)
same,normalized growth,"locus YGL240W, strain doc1, stronger effect = lower value",1.02 (inactive)
same,normalized growth,"locus YGL248W, strain PDE1, stronger effect = lower value",0.842 (active)
same,normalized growth,"locus YGL253W, strain hxk2, stronger effect = lower value",0.999 (inactive)
same,normalized growth,"locus YGR078C, strain PAC10, stronger effect = lower value",0.802 (active) and 1.01 (inactive)
same,normalized growth,"locus YGR135W, strain pre9, stronger effect = lower value",0.936 (inactive)
same,normalized growth,"locus YGR252W, strain gcn5, stronger effect = lower value",0.895 (inactive)
same,normalized growth,"locus YHR013C, strain ard1, stronger effect = lower value",0.924 (inactive)
same,normalized growth,"locus YHR027C, strain rpn1, stronger effect = lower value",0.985 (inactive)
same,normalized growth,"locus YHR030C, strain SLT2, stronger effect = lower value",0.839 (active)
same,normalized growth,"locus YHR079C, strain IRE1 (second series), stronger effect = lower value",0.977 (inactive)
same,normalized growth,"locus YHR094C, strain hxt1, stronger effect = lower value",0.977 (inactive)
same,normalized growth,"locus YHR129C, strain ARP1, stronger effect = lower value",0.87 (active)
same,normalized growth,"locus YHR142W, strain chs7, stronger effect = lower value",0.968 (inactive)
same,normalized growth,"locus YHR200W, strain rpn10, stronger effect = lower value",0.981 (inactive)
same,normalized growth,"locus YIL066C, strain RNR3, stronger effect = lower value",0.952 (inactive)
same,normalized growth,"locus YIL073C, strain SPO22, stronger effect = lower value",0.804 (inactive)
same,normalized growth,"locus YIL125W, strain kgd1, stronger effect = lower value",0.982 (inactive)
same,normalized growth,"locus YIR030C, strain dcg1, stronger effect = lower value",0.986 (inactive)
same,normalized growth,"locus YJL092W, strain hpr5, stronger effect = lower value",0.99 (inactive)
same,normalized growth,"locus YJL095W, strain BCK1 (second series), stronger effect = lower value",0.987 (inactive)
same,normalized growth,"locus YJL095W, strain BCK1, stronger effect = lower value",0.723 (active)
same,normalized growth,"locus YJL115W, strain asf1, stronger effect = lower value",0.98 (inactive)
same,normalized growth,"locus YJL129C, strain trk1, stronger effect = lower value",0.975 (inactive)
same,normalized growth,"locus YJL134W, strain LCB3, stronger effect = lower value",0.997 (inactive)
same,normalized growth,"locus YJL154C, strain vps35, stronger effect = lower value",0.975 (inactive)
same,normalized growth,"locus YJL164C, strain tpk1, stronger effect = lower value",0.979 (inactive)
same,normalized growth,"locus YJL166W, strain qcr8, stronger effect = lower value",1.01 (inactive)
same,normalized growth,"locus YJL168C, strain set2, stronger effect = lower value",0.985 (inactive)
same,normalized growth,"locus YJL187C, strain SWE1 (second series), stronger effect = lower value",0.888 (inactive)
same,normalized growth,"locus YJL187C, strain SWE1, stronger effect = lower value",0.989 (inactive)
